Measurements: the OligoGym collection

Target: SGTA
Assay: pooled miR-30 sensor sort-seq; sequence = guide strand
Conditions: shRNA
Further: reference of the scale not given here.

Row | Sequence | sensor-assay potency score (higher = more potent)
1 | TTCCACTTTCATCTGCTCGTTT | 0.488
2 | TGAGCTGCTCTATCAACTCTGG | -0.693
3 | TATCAACTCTGGGTTCTGCTGC | 0.409
4 | TTTTCCACTTTCATCTGCTCGT | -0.241
5 | AAGGTCACTGTCTTCTACCGTC | 0.33
6 | TTCTGCTGCTGCATCTGCTGGG | 0.386
7 | TAGGCCTTGCTGTAGGCCGGGT | -1.17
8 | TATCTTGAGGTTGGACTTGTAT | -0.792
9 | TTGTATGTCTCGTTGTCGGGGT | 0.213
10 | TTGGACTTGTATGTCTCGTTGT | 0.614
11 | TTGAGCTCGATGGCTTTTCCGT | -0.866
12 | TCATCTGCTCGTTTCCTTCGGT | 0.113

Target: SH3YL1
Assay: as above
Conditions: shRNA

Row | Sequence | sensor-assay potency score (higher = more potent)
13 | TTGGAGGTAATTCTTTAGCAGA | -1.34
14 | TTGAGAGCCAGAGTTCAGCTGG | 0.176
15 | ATAACTGTGATTCTGTCTCCAG | -0.286
16 | TTGCATTGATTCGTTGTCCTTC | 0.55
17 | TTATATTCATTTCTGTTGCTTT | -0.121
18 | TTTTCTTGCATTGATTCGTTGT | 0.574
19 | TTTCATAAAGATCTTCGGCTTG | -0.146
20 | TAACTGTGATTCTGTCTCCAGC | -0.946
21 | TTTAGCAGAAGACTTCCTCTGC | 0.193
22 | TTAACTAGTAAATCCTGTCAGT | -0.0626
23 | TTGCTTAACTAGTAAATCCTGT | 0.218
